# Test results reported in PubChem BioAssay (EPA / NIEHS).
# Records with an inconclusive call do not appear. The source made the active and inactive calls. How the source made its calls: active means hit-call score of the fitted dose curve at least 0.9, where 1 is the maximum; inconclusive means response in the unintended direction; inactive means score below 0.9.
# What was measured:
# [1] = target: Estrogen receptor (Homo sapiens) (UniProt P03372); experiment: OT_ER_ERaERa_1440: Odyssey Thera (OT) 24-hour HEK293T Protein-Complementation Assay for Estrogen Receptor-alpha/-alpha Homodimer (AID 2283349);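 further: hits raise fluorescence above DMSO for agonists and antagonists alike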
# Outline: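 HEK293T, stable ERα LBD (aa 310-547) homodimer PCA; 24 h compound exposure; mean fluorescence intensity (nuclear for agonists, nuclear plus cytoplasmic for antagonists) vs vehicle; positive fitting direction, DMSO baseline.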
# [2] = target: Estrogen receptor (Homo sapiens) (UniProt P03372); experiment: OT_ER_ERaERa_0480: Odyssey Thera (OT) 8-hour HEK293T Protein-Complementation Assay for Estrogen Receptor-alpha/-alpha Homodimer (AID 2283351);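 further: rise in fluorescence from reassembled reporter fragments on ERα LBD homodimer in nucleus or whole cell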
# Outline: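 Measures ERα LBD (aa 310-547) homodimer complementation in stably transfected HEK293T at 8 h post-dose, with fluorescence intensity quantified on a laser scanning cytometer relative to DMSO controls.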
# [3] = target: T1, Estrogen receptor (Homo sapiens) + Estrogen receptor beta (Homo sapiens) (UniProt P03372+Q92731); experiment: OT_ER_ERaERb_0480: Odyssey Thera (OT) 8-hour HEK293T Protein-Complementation Assay for Estrogen Receptor-alpha/-beta Heterodimer (AID 2283352)
# Outline: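 Fluorescence increase from reconstituted reporter fragments, quantified by laser scanning cytometer, reflects ER-alpha/ER-beta heterodimer formation in human HEK293T cells. Exposure 8 h; positive-direction fitting against DMSO vehicle.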
# [4] = target: T1, Estrogen receptor (Homo sapiens) + Estrogen receptor beta (Homo sapiens); experiment: OT_ER_ERaERb_1440: Odyssey Thera (OT) 24-hour HEK293T Protein-Complementation Assay for Estrogen Receptor-alpha/-beta Homodimer (AID 2283356);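 further: heteromer of ER alpha and ER beta binding domains; hits raise reporter fluorescence and both agonists and antagonists give an increase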
# Outline: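 Fragment complementation between ER alpha (310-547) and ER beta (263-489) ligand-binding domains in HEK293T cells; signal read 24 h post-dosing by laser scanning cytometer. Gain of fluorescence relative to DMSO fitted.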
# [5] = target: Estrogen receptor beta (Homo sapiens) (UniProt Q92731); experiment: OT_ER_ERbERb_0480: Odyssey Thera (OT) 8-hour HEK293T Protein-Complementation Assay for Estrogen Receptor-beta/-beta Homodimer (AID 2283357);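 further: active means signal gain over DMSO baseline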
# Outline: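 ER-beta LBD homodimer PCA stably expressed in HEK293T; 8 h compound exposure, then formaldehyde fixation and Draq5 staining. Gain in nuclear/cytoplasmic fluorescence intensity versus DMSO vehicle, read on laser scanning cytometer.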
# [6] = target: Androgen Receptor/SRC-1 Co-activator, AR (gene 367) (UniProt P10275); experiment: OT_AR_ARSRC1_0960: Odyssey Thera (OT) 16-hour HEK293T Protein-Complementation Assay for Androgen Receptor/SRC-1 Co-activator (AID 2283353);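 further: actives raise the signal above DMSO so potency reflects increased AR and SRC-1 complex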
# Outline: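 Sixteen-hour cell assay: Venus halves fused to AR and SRC-1 in HEK293T report binding. Images at 488/635 nm give an N/C ratio in the 488 nm channel over ≥400 cells, analysed as signal increase over DMSO.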
# [7] = target: Androgen Receptor/SRC-1 Co-activator, AR (gene 367) (UniProt P10275); experiment: OT_AR_ARSRC1_0480: Odyssey Thera (OT) 8-hour HEK293T Protein-Complementation Assay for Androgen Receptor/SRC-1 Co-activator (AID 2283354);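 further: hits raise the complementation signal above DMSO so AC50 marks enhancers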
# Outline: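 Reconstituted split-Venus YFP signal from AR–SRC-1 interaction, read by imaging 8 h post-dose in stable HEK293T lines. The 488 nm nucleus-to-cytoplasm ratio (≥400 cells/image) was fitted upward against DMSO.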
# [8] = target: Nuclear receptor subfamily 1 group I member 2 (Homo sapiens) (UniProt O75469); experiment: NVS_NR_hPXR: NovaScreen (NVS) Nuclear Receptor Binding Assay for human Pregnane X Receptor (PXR) (AID 2283365);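 further: a drop in FRET signal versus DMSO baseline means the compound binds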
# Outline: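 Human PXR binding measured by TR-FRET in a cell-free format, 2 h exposure. Single-concentration duplicates at 25 uM preceded concentration-response retests of actives; endpoint fitted positively relative to DMSO, loss of signal indicating binding.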
# [9] = target: Glucocorticoid receptor (Homo sapiens) (UniProt P04150); experiment: NVS_NR_hGR: NovaScreen (NVS) Nuclear Receptor Binding Assay for human Glucocorticoid Receptor (GR) (AID 2283363)
# Outline: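 Compounds first tested in duplicate at 25 uM, actives followed up in concentration series. Binding to extracted GR protein measured as competitive radioligand displacement, filter scintillation read 16 h post-dosing, normalised to DMSO.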
# PGR (gene 5241) = PGR (gene 5241) (UniProt P06401); experiment: NVS_NR_hPR: NovaScreen (NVS) Nuclear Receptor Binding Assay for human Progestron Receptor (PR) (AID 2283360);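 further: active means loss of bound radioligand signal versus DMSO baseline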
# Outline: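 Competitive displacement of a labelled radioligand from T47D-derived receptor protein is measured in a cell-free format. Initial testing uses 25 uM in duplicate, with positive and negative controls on every plate.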
# [10] = target: human Thyroid Receptor Alpha (TRa), THRA (gene 7067) (UniProt P10827); experiment: NVS_NR_hTRa_Antagonist: NovaScreen (NVS) Nuclear Receptor Binding Assay for human Thyroid Receptor Alpha Antagonism (TRa) (AID 2283362);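 further: activity is loss of signal relative to DMSO baseline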
# Outline: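 Actives from a duplicate 25 uM single-point screen were retested in concentration series. The cell-free antagonist-format binding assay was read by AlphaLISA chemiluminescence at 1 h, scored as signal loss relative to DMSO.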
# Estrogen receptor beta (Homo sapiens), sequence (Q92731 whole entry, looked up, the tested form may be a part): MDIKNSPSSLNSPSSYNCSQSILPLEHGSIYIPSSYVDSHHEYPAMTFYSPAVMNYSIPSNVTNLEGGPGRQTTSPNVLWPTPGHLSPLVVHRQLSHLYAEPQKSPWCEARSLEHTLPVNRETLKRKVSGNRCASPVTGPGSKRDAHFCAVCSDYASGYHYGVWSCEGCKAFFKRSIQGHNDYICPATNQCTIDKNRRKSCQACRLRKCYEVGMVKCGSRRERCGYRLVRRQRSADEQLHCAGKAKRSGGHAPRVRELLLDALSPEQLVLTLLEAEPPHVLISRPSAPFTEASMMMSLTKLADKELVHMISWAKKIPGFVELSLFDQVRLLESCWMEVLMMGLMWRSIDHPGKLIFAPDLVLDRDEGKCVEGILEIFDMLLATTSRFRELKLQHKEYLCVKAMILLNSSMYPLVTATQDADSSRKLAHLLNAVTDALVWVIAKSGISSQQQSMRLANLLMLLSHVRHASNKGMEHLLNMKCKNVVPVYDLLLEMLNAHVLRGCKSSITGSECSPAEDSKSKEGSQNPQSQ
# Androgen Receptor/SRC-1 Co-activator, AR (gene 367), sequence (P10275 whole entry, looked up, the tested form may be a part): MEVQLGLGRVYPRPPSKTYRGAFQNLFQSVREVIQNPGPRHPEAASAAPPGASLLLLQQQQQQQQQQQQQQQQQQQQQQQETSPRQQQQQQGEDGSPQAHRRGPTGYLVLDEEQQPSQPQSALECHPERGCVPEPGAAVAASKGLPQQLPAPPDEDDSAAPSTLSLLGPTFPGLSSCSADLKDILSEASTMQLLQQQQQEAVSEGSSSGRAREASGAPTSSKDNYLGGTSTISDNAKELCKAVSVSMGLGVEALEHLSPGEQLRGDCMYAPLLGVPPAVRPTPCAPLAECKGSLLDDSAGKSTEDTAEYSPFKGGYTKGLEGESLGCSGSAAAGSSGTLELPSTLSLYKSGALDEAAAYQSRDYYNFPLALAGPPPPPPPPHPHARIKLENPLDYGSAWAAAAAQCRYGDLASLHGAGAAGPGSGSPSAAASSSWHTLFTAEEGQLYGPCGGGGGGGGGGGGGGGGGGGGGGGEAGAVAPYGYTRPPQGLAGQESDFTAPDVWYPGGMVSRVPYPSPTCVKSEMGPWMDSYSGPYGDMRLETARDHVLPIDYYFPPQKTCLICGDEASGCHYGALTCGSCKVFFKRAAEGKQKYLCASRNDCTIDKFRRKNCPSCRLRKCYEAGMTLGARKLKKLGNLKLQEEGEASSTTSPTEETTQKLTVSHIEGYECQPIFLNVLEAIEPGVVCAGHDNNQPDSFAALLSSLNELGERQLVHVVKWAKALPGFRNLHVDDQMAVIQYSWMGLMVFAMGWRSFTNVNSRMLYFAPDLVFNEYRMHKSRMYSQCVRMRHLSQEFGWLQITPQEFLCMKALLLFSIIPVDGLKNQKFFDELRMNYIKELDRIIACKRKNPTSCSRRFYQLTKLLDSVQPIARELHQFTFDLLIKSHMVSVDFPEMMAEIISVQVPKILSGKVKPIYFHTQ
# T1 sequence (P03372 whole entry, looked up, the tested form may be a part): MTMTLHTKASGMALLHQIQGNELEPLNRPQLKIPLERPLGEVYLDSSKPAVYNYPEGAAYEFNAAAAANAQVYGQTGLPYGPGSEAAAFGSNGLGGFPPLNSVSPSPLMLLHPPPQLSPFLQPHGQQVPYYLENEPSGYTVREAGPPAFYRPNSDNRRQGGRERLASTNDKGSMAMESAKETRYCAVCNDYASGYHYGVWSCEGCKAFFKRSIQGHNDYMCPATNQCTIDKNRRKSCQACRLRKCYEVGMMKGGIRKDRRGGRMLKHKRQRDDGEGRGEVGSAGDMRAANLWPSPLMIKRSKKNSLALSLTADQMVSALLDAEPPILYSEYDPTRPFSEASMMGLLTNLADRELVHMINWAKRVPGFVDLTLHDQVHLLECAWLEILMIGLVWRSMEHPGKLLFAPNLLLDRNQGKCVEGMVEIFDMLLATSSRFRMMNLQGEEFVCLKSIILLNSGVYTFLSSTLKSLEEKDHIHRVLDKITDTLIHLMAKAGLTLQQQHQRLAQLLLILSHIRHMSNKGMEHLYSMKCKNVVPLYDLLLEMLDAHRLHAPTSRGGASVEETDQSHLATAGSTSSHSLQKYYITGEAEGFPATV
# T1 sequence (Q92731 whole entry, looked up, the tested form may be a part): as the sequence (Q92731 whole entry, looked up, the tested form may be a part) above
# Estrogen receptor (Homo sapiens), sequence (P03372 whole entry, looked up, the tested form may be a part): as the sequence (P03372 whole entry, looked up, the tested form may be a part) above
# Nuclear receptor subfamily 1 group I member 2 (Homo sapiens), sequence (O75469 whole entry, looked up): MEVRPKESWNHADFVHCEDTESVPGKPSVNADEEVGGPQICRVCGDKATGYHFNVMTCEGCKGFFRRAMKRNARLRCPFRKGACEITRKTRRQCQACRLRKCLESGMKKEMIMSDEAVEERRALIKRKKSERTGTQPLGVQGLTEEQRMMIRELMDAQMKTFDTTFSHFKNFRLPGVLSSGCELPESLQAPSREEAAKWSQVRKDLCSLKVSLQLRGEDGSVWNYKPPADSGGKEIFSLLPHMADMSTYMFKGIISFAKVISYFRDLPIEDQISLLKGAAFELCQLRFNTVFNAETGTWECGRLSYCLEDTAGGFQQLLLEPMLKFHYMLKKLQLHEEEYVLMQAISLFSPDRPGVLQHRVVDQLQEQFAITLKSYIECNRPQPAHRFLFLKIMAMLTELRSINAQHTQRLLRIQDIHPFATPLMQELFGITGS
# Glucocorticoid receptor (Homo sapiens), sequence (P04150 whole entry, looked up): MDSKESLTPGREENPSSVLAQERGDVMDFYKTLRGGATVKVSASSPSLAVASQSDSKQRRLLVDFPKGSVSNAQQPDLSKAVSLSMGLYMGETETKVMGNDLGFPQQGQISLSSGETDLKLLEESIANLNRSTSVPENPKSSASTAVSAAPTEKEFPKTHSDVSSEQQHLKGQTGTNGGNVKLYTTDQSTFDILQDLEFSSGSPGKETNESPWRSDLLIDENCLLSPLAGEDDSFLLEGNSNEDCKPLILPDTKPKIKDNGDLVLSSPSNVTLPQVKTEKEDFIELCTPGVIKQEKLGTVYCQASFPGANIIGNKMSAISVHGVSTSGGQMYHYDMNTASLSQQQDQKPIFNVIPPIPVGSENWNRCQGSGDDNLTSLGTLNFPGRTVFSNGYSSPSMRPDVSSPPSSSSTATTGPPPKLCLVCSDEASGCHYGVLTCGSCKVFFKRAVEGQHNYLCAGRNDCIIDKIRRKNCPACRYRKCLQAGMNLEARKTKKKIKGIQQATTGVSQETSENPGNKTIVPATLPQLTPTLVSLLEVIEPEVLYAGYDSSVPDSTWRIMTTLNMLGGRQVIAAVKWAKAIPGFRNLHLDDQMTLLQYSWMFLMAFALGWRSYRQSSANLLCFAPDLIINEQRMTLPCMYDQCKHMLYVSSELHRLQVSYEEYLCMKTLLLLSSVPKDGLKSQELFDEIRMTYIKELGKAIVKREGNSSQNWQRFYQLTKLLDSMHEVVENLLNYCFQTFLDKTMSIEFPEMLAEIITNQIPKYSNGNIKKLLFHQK
# PGR (gene 5241), sequence (P06401 whole entry, looked up): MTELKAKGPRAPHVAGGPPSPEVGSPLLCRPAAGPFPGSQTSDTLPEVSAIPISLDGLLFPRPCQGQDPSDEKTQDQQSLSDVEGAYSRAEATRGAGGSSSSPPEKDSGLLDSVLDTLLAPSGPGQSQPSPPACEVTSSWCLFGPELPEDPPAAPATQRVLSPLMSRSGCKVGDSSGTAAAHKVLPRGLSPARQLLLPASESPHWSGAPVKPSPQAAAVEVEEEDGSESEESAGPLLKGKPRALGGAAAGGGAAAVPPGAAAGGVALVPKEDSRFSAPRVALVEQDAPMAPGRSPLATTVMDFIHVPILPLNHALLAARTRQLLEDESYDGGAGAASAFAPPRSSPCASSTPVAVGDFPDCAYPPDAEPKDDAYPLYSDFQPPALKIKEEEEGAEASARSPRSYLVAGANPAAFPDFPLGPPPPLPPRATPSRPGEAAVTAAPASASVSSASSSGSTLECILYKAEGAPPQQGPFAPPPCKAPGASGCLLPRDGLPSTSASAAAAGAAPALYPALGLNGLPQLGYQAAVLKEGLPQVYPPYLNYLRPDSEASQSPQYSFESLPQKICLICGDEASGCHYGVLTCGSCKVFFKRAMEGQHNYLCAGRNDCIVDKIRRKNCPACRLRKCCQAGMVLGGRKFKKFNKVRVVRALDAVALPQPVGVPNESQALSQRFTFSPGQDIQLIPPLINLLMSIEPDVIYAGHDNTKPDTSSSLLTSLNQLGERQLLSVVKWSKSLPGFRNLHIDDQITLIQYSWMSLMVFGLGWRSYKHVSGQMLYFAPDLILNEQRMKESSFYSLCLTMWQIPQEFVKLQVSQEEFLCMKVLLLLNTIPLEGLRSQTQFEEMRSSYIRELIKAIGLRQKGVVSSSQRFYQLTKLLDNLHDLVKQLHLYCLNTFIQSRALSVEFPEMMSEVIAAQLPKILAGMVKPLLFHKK
# human Thyroid Receptor Alpha (TRa), THRA (gene 7067), sequence (P10827 whole entry, looked up): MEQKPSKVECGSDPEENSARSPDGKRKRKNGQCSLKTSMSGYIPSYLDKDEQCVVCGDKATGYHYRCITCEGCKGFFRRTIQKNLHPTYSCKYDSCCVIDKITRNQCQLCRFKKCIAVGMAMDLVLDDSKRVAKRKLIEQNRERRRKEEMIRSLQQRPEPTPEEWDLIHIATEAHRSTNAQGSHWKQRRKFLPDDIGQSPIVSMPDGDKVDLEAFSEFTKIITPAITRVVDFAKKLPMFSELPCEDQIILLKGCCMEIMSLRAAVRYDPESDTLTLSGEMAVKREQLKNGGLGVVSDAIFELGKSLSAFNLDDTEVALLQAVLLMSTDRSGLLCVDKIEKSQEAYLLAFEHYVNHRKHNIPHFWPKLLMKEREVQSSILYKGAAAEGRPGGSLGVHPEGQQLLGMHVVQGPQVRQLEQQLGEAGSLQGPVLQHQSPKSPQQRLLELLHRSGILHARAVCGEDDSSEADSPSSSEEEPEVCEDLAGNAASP
smiles,measurement,setting,value
CC(=O)C1=C(C)[C@@H]2C[C@@]3(C1)[C@H](C)CC[C@H]3C2(C)C,AC50,[1],72.1 µM (active)
same,AC50,[2],21.6 µM (active)
same,AC50,[3],12.4 µM (active)
same,AC50,[4],58.1 µM (active)
same,AC50,[5],12.8 µM (active)
c1ccc(Cc2ccccc2)cc1,outcome,[1],inactive
same,outcome,[2],inactive
same,AC50,[3],50 µM (active)
same,outcome,[4],inactive
CC1=CCC(C(C)(C)O)CC1 (stereo not drawn),outcome,[1],inactive
same,outcome,[2],inactive
same,outcome,[6],inactive
same,outcome,[7],inactive
NC(=O)c1cccnc1,outcome,[1],inactive
same,outcome,[2],inactive
same,outcome,[4],inactive
same,outcome,[5],inactive
CC(C)(C)C1CCC(O)CC1 (stereo not drawn),outcome,[1],inactive
same,outcome,[2],inactive
same,outcome,[3],inactive
same,outcome,[4],inactive
same,outcome,[5],inactive
OC[C@H]1O[C@@H](O[C@H]2[C@H](O)[C@@H](O)[C@H](O)O[C@@H]2CO)[C@H](O)[C@@H](O)[C@H]1O,outcome,[1],inactive
same,outcome,[2],inactive
same,outcome,[6],inactive
same,outcome,[7],inactive
same,outcome,[4],inactive
same,outcome,[5],inactive
CCC(C)(C)C1CCC(OC)CC1 (stereo not drawn),outcome,[1],inactive
same,outcome,[2],inactive
same,outcome,[3],inactive
same,outcome,[4],inactive
same,outcome,[5],inactive
same,outcome,[8],inactive
C=CCCCCCCCCC(=O)OCC,outcome,[1],inactive
same,outcome,[2],inactive
same,outcome,[3],inactive
same,outcome,[4],inactive
same,outcome,[5],inactive
CCC(C)COC(=O)CC(C)C (stereo not drawn),outcome,[1],inactive
same,outcome,[2],inactive
same,outcome,[3],inactive
same,outcome,[4],inactive
same,outcome,[5],inactive
COc1cc(OC)c2ccc(=O)oc2c1,outcome,[1],inactive
same,outcome,[2],inactive
same,outcome,[3],inactive
same,outcome,[6],inactive
same,outcome,[7],inactive
same,outcome,[4],inactive
same,outcome,[5],inactive
CCCCCCCCCCCCS,outcome,[1],inactive
same,outcome,[2],inactive
same,outcome,[3],inactive
same,outcome,[4],inactive
same,outcome,[5],inactive
same,outcome,[8],inactive
CCCCCCCCCCOC(=O)c1ccccc1C(=O)OCCCCCCCC,outcome,[1],inactive
same,outcome,[2],inactive
same,outcome,[3],inactive
same,outcome,[6],inactive
same,outcome,[7],inactive
same,outcome,[4],inactive
same,outcome,[5],inactive
same,outcome,[9],inactive
same,outcome,[8],inactive
CCCCCC1CCC(=O)O1 (stereo not drawn),outcome,[1],inactive
same,outcome,[2],inactive
same,outcome,[3],inactive
same,outcome,[4],inactive
same,outcome,[5],inactive
same,outcome,[8],inactive
CC(C)N(c1ccccc1)C(C)C,outcome,[1],inactive
same,outcome,[2],inactive
same,outcome,[3],inactive
same,outcome,[4],inactive
same,outcome,[5],inactive
CCCC[N+](C)(CCCC)CCCC,outcome,[1],inactive
same,outcome,[2],inactive
same,outcome,[4],inactive
same,outcome,[5],inactive
CCCC(O)C(CC)CO (stereo not drawn),outcome,[1],inactive
same,outcome,[2],inactive
same,outcome,[3],inactive
same,outcome,[4],inactive
same,outcome,[5],inactive
CC(=O)c1ccc(O)cc1,outcome,[1],inactive
same,outcome,[2],inactive
same,outcome,[3],inactive
same,outcome,[4],inactive
same,outcome,[5],inactive
CCCc1ccc(N)cc1,outcome,[1],inactive
same,outcome,[2],inactive
same,outcome,[3],inactive
same,outcome,[4],inactive
same,outcome,[5],inactive
CCCCOCCOCCOCCO,outcome,[1],inactive
same,outcome,[2],inactive
same,outcome,[4],inactive
same,outcome,[5],inactive
CCCCOCCOCCO,outcome,[1],inactive
same,outcome,[2],inactive
same,outcome,[3],inactive
same,outcome,[4],inactive
COC(=O)c1cccc(C(=O)OC)c1,outcome,[1],inactive
same,outcome,[2],inactive
same,outcome,[6],inactive
same,outcome,[7],inactive
same,outcome,[4],inactive
COC(=O)C(C)Oc1ccc(Oc2ncc(C(F)(F)F)cc2Cl)cc1 (stereo not drawn),outcome,[1],inactive
same,outcome,[2],inactive
same,outcome,[5],inactive
[Na+],outcome,[1],inactive
same,outcome,[2],inactive
same,outcome,[3],inactive
same,outcome,[4],inactive
same,outcome,[5],inactive
CC(=O)OC/C=C(C)/C=C/C=C(C)/C=C/C1=C(C)CCCC1(C)C,outcome,[1],inactive
same,outcome,[2],inactive
same,outcome,[4],inactive
same,outcome,[5],inactive
same,AC50,[8],2.21 µM (active)
COC(=O)c1ccc(C(=O)OC)cc1,outcome,[1],inactive
same,outcome,[3],inactive
same,outcome,[4],inactive
same,outcome,[5],inactive
O=C(OCc1ccccc1)c1ccccc1O,outcome,[1],inactive
same,AC50,[3],46 µM (active)
same,AC50,[4],44.5 µM (active)
same,AC50,[5],54.6 µM (active)
c1ccc2scnc2c1,outcome,[1],inactive
same,outcome,[3],inactive
same,outcome,[4],inactive
same,outcome,[5],inactive
same,outcome,[8],inactive
C=CC(C)CCCC(C)(C)O (stereo not drawn),outcome,[1],inactive
same,outcome,[3],inactive
same,outcome,[4],inactive
CN(C)C(=O)Nc1ccccc1,outcome,[1],inactive
same,outcome,[3],inactive
same,outcome,[4],inactive
same,outcome,[8],inactive
CCCO,outcome,[1],inactive
same,outcome,[3],inactive
same,outcome,[4],inactive
same,outcome,[5],inactive
c1ccc2c(c1)-c1ccc3ccc4cccc5cc-2c1c3c45,outcome,[9],inactive
CCCC1CCC(=O)CC1,outcome,[1],inactive
same,outcome,[3],inactive
same,outcome,[4],inactive
same,outcome,[5],inactive
CCCO[Si](OCCC)(OCCC)OCCC,outcome,[1],inactive
same,AC50,[3],38.3 µM (active)
same,outcome,[4],inactive
same,outcome,[5],inactive
O=C(O)C1=NN(c2ccc(S(=O)(=O)O)cc2)C(=O)C1,outcome,[1],inactive
same,outcome,[2],inactive
same,outcome,[8],inactive
CC(CO)(CO)[N+](=O)[O-],outcome,PGR (gene 5241),inactive
O=S(=O)(O)c1cc(S(=O)(=O)O)c2c(N=Nc3ccccc3)c(O)ccc2c1,outcome,[1],inactive
same,outcome,[3],inactive
same,outcome,[4],inactive
same,outcome,[5],inactive
same,outcome,[10],inactive
C=CC(O)CCCCC (stereo not drawn),outcome,[8],inactive
COc1ccc2[nH]cc(CCNC(C)=O)c2c1,outcome,[1],inactive
same,outcome,[3],inactive
same,outcome,[4],inactive
same,outcome,[5],inactive
C=C1CC[C@H]2O[C@]2(C)CC[C@@H]2[C@@H]1CC2(C)C,outcome,PGR (gene 5241),inactive
CC(C)C(=O)c1ccccc1,outcome,[1],inactive
same,outcome,[3],inactive
same,outcome,[4],inactive
same,outcome,[8],inactive
CC(=O)OC(C)(C)C,outcome,[1],inactive
same,outcome,[3],inactive
same,outcome,[4],inactive
same,outcome,[5],inactive
